Results published in the supplement of paper PMC6555819.

Assays:
Experiment in all cases: PBM binding z-score (relative to random genomic background probes); higher = stronger binding; sequences stand for … in GC…GCGATTGACAGCGTAGAATGAAGG
[1] = test system: FXR:RXRa (NR concentration 270 nM, RXRa partner concentration 90 nM)
In short: (§1)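 Each nuclear receptor dimer, without ligand, was incubated for 1 h on custom Agilent 4×180K protein-binding microarrays. Binding was detected with antibodies against each partner (one per run), and scanned fluorescence was regression-normalized. The binding z-scores are referenced to random human genomic background probes.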

[2] = test system: LXRa:RXRa (NR concentration 270 nM, RXRa partner concentration 90 nM)
In short: as §1

[3] = test system: LXRa homodimer (NR concentration 270 nM)
In short: as §1

[4] = test system: LXRb:RXRa (NR concentration 270 nM, RXRa partner concentration 90 nM)
In short: as §1

[5] = test system: LXRb homodimer (NR concentration 270 nM)
In short: as §1

[6] = test system: PPARa:RXRa (NR concentration 270 nM, RXRa partner concentration 90 nM)
In short: as §1

[7] = test system: PPARg:RXRa (NR concentration 180 nM, RXRa partner concentration 90 nM)
In short: as §1

[8] = test system: PPARg:RXRa 270nM:90nM, anti-RXR (NR concentration 270 nM, RXRa partner concentration 90 nM)
In short: as §1

[9] = test system: PPARg:RXRa 30nM:10nM, anti-RXR (NR concentration 30 nM, RXRa partner concentration 10 nM)
In short: as §1

[10] = test system: PPARg:RXRa 90nM:30nM, anti-RXR (NR concentration 90 nM, RXRa partner concentration 30 nM)
In short: as §1

Sequence	PBM binding z-score [1]	PBM binding z-score [2]	PBM binding z-score [3]	PBM binding z-score [4]	PBM binding z-score [5]	PBM binding z-score [6]	PBM binding z-score [7]	PBM binding z-score [8]	PBM binding z-score [9]	PBM binding z-score [10]
CCTGCTAGGTCAATGGTCATCTAAAGCAGCTCGC	2.9	2.28	0.085	1.68	0.00102	3.22	4.71	5.48	3.24	5.52
ATCTCTAGGTAAGACTCAGTTCAGTAAAGAACGC	0.34	0.725	0.918	0.419	0.923	0.152	0.102	0.669	0.474	0.414
CCTACTGGGCCAAAGGTCATTGCTTCCAATGCTC	4.94	5.17	4.85	4.86	0.985	6.51	11.3	9.77	10.1	11.1
ACAGACAGGTGATGAAGGTAACCCAGGCTATCAT	-0.0743	-0.103	-0.116	-0.241	-0.475	0.302	0.814	0.0501	0.126	-0.204
CCTCGGAGGACAGAAGGTCAGTGCTGTCCGCTTT	1.08	1.1	-0.0896	0.672	-0.597	1.49	-0.509	0.452	-0.825	-0.242
CCGACTGGGGCATAAGGTTACCAAAAGCCAGCCC	0.243	1.26	-0.202	0.884	-1.26	2.36	2.34	3.15	0.904	2.48
GCTTGTAGAACAAGGTTAAGAAAGACTAAGCTAA	-0.242	0.558	-0.426	0.502	-0.664	1.6	0.852	1.67	0.36	1.11
TCTTGTAGATCAACCGGAGGTTAAGAAAGATCGA	0.397	1.58	1.09	1.17	-0.00394	1.26	-0.257	1.55	2.69	2.15
CCTCGGAGGACAACAGAAGGTCAGAGCTGCCAGA	0.854	1.74	0.922	1.14	-0.67	1.78	0.435	0.249	-0.533	-0.218
ATCGAAAGGTCGTGAGGTGAATATACAGAAAGGC	5.8	4.42	0.33	3.66	0.583	5.66	4.88	4.97	2	3.71
GGAACGAGGGCAGGTTGATAGCAGAGTTTGATGG	0.204	0.00952	-0.393	0.00491	-0.45	0.686	0.674	0.307	-0.182	0.0591
AGTCAAAGTTCAGGCCGAGGTAACGTAAAGCACG	4.1	4.03	1.27	1.71	0.0903	3.25	4.14	5.07	1.71	4.1
ACTTACGGGTCAACGAGGTTATACCACGCGTATA	6.87	5.39	1.14	4.59	0.838	5.83	5.59	5.57	1.82	4.26
CCTAGTTGGCCAGGAGGTCACACACCGGATATGA	4.04	3.22	1.73	3.53	0.178	4.15	2.42	2.91	0.806	2.2
AGCTCTAGGTAAAGTTCAGTGAAAGATCGATAGA	0.591	1.3	0.886	0.579	-0.0933	1.83	1.55	2.93	0.866	2.37
TCATGTAGATCAAAGGTTAAGAAAGCCGAAGCCT	1.74	2.28	0.326	2.06	-0.197	4.5	8.22	8.1	7.58	8.85
GCTCGGAGGACAAGGTCAGTGCTTTGTCCGTAGA	1.54	1.23	-0.17	1.09	-0.53	1.94	0.00556	1.33	-0.784	0.326
TCTTGTAGATCAGCAGGGTAAGAAAGCTGGCCAA	-0.168	-0.124	-0.627	-0.0454	-0.559	0.26	-0.512	1.17	2.55	1.82
ACTAGTTGGTCAGATGAGGTCACACACAATTCGG	3.83	3.41	2.89	3.36	0.869	3.74	2.28	2.43	0.846	1.63
ATCTCTAGGTAAAAGTTCAGGGAATCCCGAGGAT	1.28	1.71	1.26	1.12	1.04	4.42	8.19	7.53	7.81	8.27
GCTTACGGGTCAAAGGTTATAGCATGAATAGAAT	7.45	5.9	0.64	6.1	0.563	6.96	11.1	9.42	9.01	9.91
TCATATAGATAAACAGGTGAAAGTCCGTAAGTTA	1.22	1.04	0.611	1.09	0.473	1.69	1.41	2.83	4.51	3.77
CCTAGTTGGTCAAGGTCAGACACGCTATAGGTAC	2.19	2.38	1.11	2.12	0.541	2.78	1.85	2.26	0.813	1.73
CGTCAAAGTTCAACTAAGGTATCGTAAAGCACGC	7.21	6.22	4.37	4.24	2.23	5.15	4.83	5.57	2.02	4.5

Sequence	PBM binding z-score [1]	PBM binding z-score [2]	PBM binding z-score [3]	PBM binding z-score [4]	PBM binding z-score [5]	PBM binding z-score [6]	PBM binding z-score [7]	PBM binding z-score [8]	PBM binding z-score [9]	PBM binding z-score [10]
TTACCAAGGTGAAGATCGTTGATCCCTCTGTAGA	0.339	0.08	-0.422	0.141	-0.815	1.14	0.457	0.958	0.156	0.575
CCTATTAGTTGACCATAAGGGCAACCCAAGCTCG	1.15	0.607	0.597	0.677	0.607	0.81	0.661	0.62	0.211	0.475
ACAGACAGGCGATGAAGGTAACTCAGGCTATCAT	-0.05	-0.309	-0.155	-0.384	-0.145	-0.503	0.721	-0.326	0.0512	-0.438
CCTCGGAGGACAGAAGGTCAGAGATGTCCGCTTT	0.986	1.24	0.141	0.889	-0.867	1.55	0.383	0.542	-0.288	0.432
GCGACCGGGGCATCAGCAGGTTACCATAACTTAA	0.256	0.277	-0.271	0.643	-0.263	1.17	0.512	-0.0952	-0.743	-0.899
AGAATGAGGTTATACGTAGATCAAGGAAGAAAGT	2.5	2.22	0.0848	1.72	0.172	3.25	2.25	2.12	0.826	1.62
CCTACTGGGCCAAAAAGGTCATTTATGCCGATAA	3.57	4.05	4.05	4.58	0.674	4.48	3.08	3.67	1.23	2.79
AGAATGAGGTTACCAAAGATCAGGGTAACGCTTG	2.45	6.27	-0.1	3.22	-0.278	3.65	2.8	3.14	1.16	2.54
CCAAGCAGGCCAATCTGGGTCACTCAAGGCTTGA	0.754	1.79	-0.345	0.979	-1.19	3.45	2.46	2.55	0.227	1.63
AGAACGAGGGCACGCTGAGTAGATAGCAGAGTAG	0.37	0.529	-0.626	0.201	-0.892	2.15	2.28	1.87	0.547	1.18
TTACCAAGGTGAGCTGAGGTAGTTGATCCAACTC	-0.711	-0.48	-0.742	-0.743	-1.03	0.16	-0.149	-0.0423	-0.136	-0.391
GCTTGTAGATCAAGGTTAAGACAGACTAAGCTAA	0.188	0.807	-0.318	0.486	-0.279	1.61	1.25	2.16	0.803	1.8
CCTGCTAGGTCAATGGTCAGCCAAAGCAGCTCGC	2.77	2.02	0.0245	1.36	-0.223	3.1	5.04	5.03	2.96	5.02
ATCTCTAGGTAAACGTTCAGTGAATCCCGAGGAT	-0.236	-0.144	-0.301	-0.282	0.657	0.613	1.14	2.17	1.01	1.75
ACTAGCAGGCCAAGGGTCACACAAGATTAGTCCG	3.44	3.18	0.449	3.38	-0.147	4.88	8.73	6.99	6.3	7.72
CTACCAAGGTGAACAAGGTCGTTGTTTACTATTC	1.24	1.22	-0.0325	1.85	-0.465	2.46	0.787	1.29	-0.0619	0.702
CCGACTGGGGCAGAAAGGTTCCCATACCATCCGG	-0.722	-0.705	-0.526	-0.996	-1.27	-0.271	0.412	0.198	-0.842	-0.499
CCTACTGGGCCACGAAAGGACATTGATTCAGTGA	0.276	0.0312	0.0181	-0.441	-0.67	0.738	1.63	1.22	-0.124	0.606
TTAGACAGGTGAAGGTAACTCAGGTACGCAGTCG	0.437	1.75	-0.26	0.818	-0.0711	1.07	0.825	1.33	1.9	1.54
TCATATAGGTAAAAGGTGAAAGACGGTGTGGTAA	2.04	2.03	0.309	2.05	0.213	5.1	9.86	8.73	9.9	10.6
TGTCAAAGATCAAAGGTAACGTAAGTATCCACAC	1.19	1.08	-0.325	1.32	-0.103	2.73	4.17	4.22	2.19	3.68
TCTTGTAGATCAGCAGGTCAAGAAAGCTGGCCAA	1.17	1.55	0.209	1.59	-0.222	2.5	0.457	2.37	2.48	2.59
ATATGTAGTTTAAGGGTCATTCAGGTTGGTTCGC	4.61	4.11	2.99	4.07	1.53	5.03	6.25	6.64	5.02	6.74
TCTATTAGTTGAAGGGCAACCGGCGAGTCCGTTT	0.888	1.19	0.417	0.88	0.229	0.966	-0.211	2.04	3.53	2.92
